“And” between values parts separate entries of the source, which are not always exact repeats. Equal values may be shown once. Inconclusive results are not listed. Some compounds were tested as several samples or in several runs, with calls that do not always agree. The source made the active and inactive calls. How the source made its calls, unless noted: active means hit-call score of the fitted dose curve at least 0.9, where 1 is the maximum; inactive means score below 0.9.
What was measured:
[1] = CCTE_Shafer_MEA_dev_AB: CCTE's Alamar Blue Assay for Cytotoxicity in the Neural Network Formation Assay, Shafer Lab (AID 2284083; active means hit-call score of the fitted dose curve at least 0.9, where 1 is the maximum;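 further: twelve days of exposure from plating with re-dosing on DIV 5 and 9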)
Summary of the method: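 Primary rat cortical neurons on PEI-coated 48-well MEA plates, 1.5 x 10^5 cells/well in laminin drop; compound exposure from day 0 of plating for twelve days, renewed at medium changes on DIV 5 and 9. Viability read as resazurin reduction by fluorescence, relative to DMSO.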

[2] = CCTE_Shafer_MEA_acute_LDH: CCTE's Lactate Dehydrogenase Assay for Cytotoxicity in the Neural Acute Assay, Shafer Lab (AID 2284086; active means hit-call score of the fitted dose curve at least 0.9, where 1 is the maximum;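 further: active means LDH release rises above DMSO vehicle level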)
Summary of the method: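 Cytotoxicity readout: spectrophotometric LDH activity in supernatant of rat primary cortical neurons, post-plating day 13 or 15, sampled after 40 min compound exposure; signal gain relative to DMSO baseline.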

[3] = CCTE_Shafer_MEA_dev_mutual_information_norm: CCTE's Neural Network Formation Assay for Mutual Information Normalization, Shafer Lab (AID 2284091);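 on AC50: mutual information between electrodes summarised as area under curve across four recording days; potency is for a decrease in mutual information relative to DMSO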
Summary of the method: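 Shared information across electrodes, tracked on days 5, 7, 9 and 12 of network development and collapsed as trapezoidal area under the curve. Rat cortical cultures were treated continuously from plating, with treatment renewed at feeds on DIV 5 and 9; DMSO baseline, negative-direction fit.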

[4] = CCTE_Shafer_MEA_dev_correlation_coefficient_mean: CCTE's Neural Network Formation Assay for Mean Correlation Coefficient, Shafer Lab (AID 2284093);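 on AC50: well mean pairwise spike train correlation integrated as AUC over recording days 5 to 12; potency fitted for loss of correlation relative to DMSO vehicle wells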
Summary of the method: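 Spontaneous activity recorded on days 5, 7, 9 and 12 post-plating; pairwise spike correlations are averaged across active electrodes and collapsed to an area-under-curve. Rat cortical cultures are dosed from plating through 12 days, with compound renewed at media changes.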

[5] = IUF_NPC1b_proliferation_BrdU_72hr: Leibniz Research Institute for Environmental Medicine (IUF) 72-hour Neural Progenitor Cell Bromodeoxyuridine (BrdU) Proliferation Assay (NPC1b) (AID 2284207)
Summary of the method: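 Human fetal cortex-derived (GW 16-19) neural progenitor spheres, 0.25-0.35 mm, one per well in EGF/FGF proliferation medium, exposed to compound for 72 h at 37C, pH 7.2-7.6. BrdU incorporation over the final 16 h read by luminescence ELISA, relative to DMSO.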

[6] = IUF_NPC1_viability_72hr: Viability Assessment at 72 hours in the Leibniz Research Institute for Environmental Medicine (IUF) Neural Progenitor Cell Proliferation Assay (NPC1) (AID 2284209)
Summary of the method: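 Three-day continuous exposure of human neural progenitor spheres under EGF/FGF-driven proliferation; cell viability scored by alamar blue signal versus DMSO.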

[7] = CCTE_Mundy_HCI_Cortical_Synap_Neur_Matur_NeuriteSpotCountPerNeuriteLength: CCTE's Synaptogenesis and Neurite Maturation Assay in rat cortical cells for Neurite Spot Count per Neurite Length, Mundy Lab (AID 2284210)
Summary of the method: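 Synaptophysin spots per unit neurite length, measured by automated imaging of MAP2/synaptophysin/Hoechst-stained neurons. Cultures from rat cortex received chemical at DIV 7 with media change through DIV 12; glial growth arrested by AraC at DIV 5; DMSO baseline.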

[8] = CCTE_Mundy_HCI_Cortical_Synap_Neur_Matur_BPCount: CCTE's Synaptogenesis and Neurite Maturation Assay in rat cortical cells for Branch Point Count, Mundy Lab (AID 2284211)
Summary of the method: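 In this multiplexed morphology assay, cortical cells from rat receive chemicals at DIV 7 and are fixed at DIV 12, then immunostained and imaged; branch points are counted, with DMSO as baseline.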

[9] = UKN2_HCS_IMR90_neural_migration: University of Konstanz (UKN) Leist Lab Neural Crest Cell Migration Assay in human induced IMR90 Pluripotent Stem Cells (UKN2) (AID 2284204); settings: actives raise or lower the signal
Summary of the method: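 High-content imaging of calcein-AM and Hoechst stained cells quantifies migration into a stopper-defined gap after 24 h compound exposure. Neural crest cells from IMR90 iPSC migrated 24 h in EGF/FGF N2-S medium before dosing; DMSO baseline.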

[10] = UKN4_HCS_LUHMES_neurite_outgrowth: University of Konstanz (UKN) Leist Lab Neurite Outgrowth Assay in human LUHMES cells (UKN4) (AID 2284206); settings: actives raise or lower the signal
Summary of the method: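 Neurite area in dopaminergic-model LUHMES neurons is measured by high-content imaging of calcein-AM after 24 h treatment starting shortly after day-2 replating; Hoechst staining tracks viability.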

Measured: AC50

CC1(C)C(C=C(Cl)Cl)C1C(=O)OC(C#N)c1cccc(Oc2ccccc2)c1 (configuration not stated)
inactive: [1] | [2] | [3] | [4] | [5] | [6] | [7]
active: [3] 1.43 µM | [4] 3.6 µM | [8] 0.00451 µM

CCCN(CC)CC1COC2(CCC(C(C)(C)C)CC2)O1 (configuration not stated)
active: [1] 0.246 µM | [3] 0.119 µM | [4] 0.281 µM

C=C(C)CN(CC)c1c([N+](=O)[O-])cc(C(F)(F)F)cc1[N+](=O)[O-]
inactive: [9] | [6]
active: [1] 15.6 µM | [3] 12.8 µM | [4] 14 µM | [5] 92.8 µM | [7] 6.36 µM | [8] 6.23 µM

N#Cc1c[nH]cc1-c1cccc2c1OC(F)(F)O2
inactive: [2]

CC(C)(C)C(=O)C(Oc1ccc(Cl)cc1)n1cncn1 (configuration not stated)
active: [1] 38.6 µM | [4] 41.6 µM | [5] 0.513 µM | [8] 9.82 µM
inactive: [3] | [9] | [6] | [7]

COP(=S)(OC)Oc1ccc([N+](=O)[O-])c(C)c1
inactive: [1] | [3] | [4]

CNC(=O)Oc1cccc2ccccc12
active: [1] 15 µM | [3] 8.41 µM and 15 µM | [4] 12.8 µM
inactive: [1] | [4] | [5] | [6] | [7] | [8]

CN/C(=N\[N+](=O)[O-])NCc1cnc(Cl)s1
inactive: [3] | [4] | [5] | [6] | [7] | [8]

CC(C)N1C(=O)N(c2ccccc2)CSC1=NC(C)(C)C
inactive: [2]

COC(=O)N(C(=O)N1CO[C@@]2(C(=O)OC)Cc3cc(Cl)ccc3C2=N1)c1ccc(OC(F)(F)F)cc1
active: [1] 2.98 µM | [4] 15 µM | [5] 0.483 µM
not listed: [10]
inactive: all other assays above

CCOP(=O)(OCC)Oc1nc(Cl)c(Cl)cc1Cl
active: [1] 9.43 µM and 334 nM | [3] 872 nM and 2.17 µM | [4] 5.46 µM and 7.1 µM
inactive: [1] | [2] | [3] | [4] | [9] | [10] | [5] | [6] | [7] | [8]

COCC(=O)N(c1c(C)cccc1C)C(C)C(=O)OC (configuration not stated)
inactive: [2]

CCCC(=NOCC)C1=C(O)CC(CC(C)SCC)CC1=O (configuration not stated)
inactive: [2]

CCOc1cc(C(C)(C)C)ccc1C1COC(c2c(F)cccc2F)=N1 (configuration not stated)
inactive: [2]

CS(=O)(=O)c1ccc(C(=O)C2C(=O)CCCC2=O)c([N+](=O)[O-])c1
not listed: [2] | [10]
inactive: all other assays above

Clc1nc(Cl)nc(Nc2ccccc2Cl)n1
inactive: [2]

CC1(C)C(C(=O)OC(C#N)c2cccc(Oc3ccccc3)c2)C1(C)C (configuration not stated)
active: [1] 1.98 µM | [3] 1.01 µM | [4] 4.17 µM

CC(C)N1C(=O)c2ccccc2NS1(=O)=O
inactive: [2]

Nc1c(Cl)c(F)nc(OCC(=O)O)c1Cl
inactive: [2]

CCCCC(O)(Cn1cncn1)c1ccc(Cl)cc1Cl (configuration not stated)
inactive: [2]

Cn1c(-c2ccccc2)cc(-c2ccccc2)[n+]1C
inactive: [2]

CS(=O)(=O)c1cc(C(F)(F)F)ccc1C(=O)c1cnoc1C1CC1
not listed: [1] | [2] | [10]
inactive: all other assays above

CCOC(=O)C(C)OC(=O)c1cc(Oc2ccc(C(F)(F)F)cc2Cl)ccc1[N+](=O)[O-] (configuration not stated)
inactive: [1] | [2] | [3] | [4]

O=C1C2CC=CCC2C(=O)N1SC(Cl)(Cl)Cl (configuration not stated)
active: [1] 16.1 µM and 14.7 µM | [4] 9.85 µM
inactive: [3]

Cc1nc(N(C)C)nc(OC(=O)N(C)C)c1C
inactive: [2]

Cc1c(COC(=O)[C@@H]2[C@H](/C=C(\Cl)C(F)(F)F)C2(C)C)cccc1-c1ccccc1
active: [1] 14.6 µM and 14.9 µM | [3] 142 nM and 269 nM | [4] 395 nM and 497 nM | [5] 0.97 µM | [7] 3.2 µM | [8] 2.71 µM
inactive: [2] | [9] | [6]

CC(C)C1(C)N=C(c2ncccc2C(=O)O)NC1=O (configuration not stated)
inactive: [2]

CCSC(=O)N1CCCCCC1
not listed: [2] | [8] | [10]
inactive: all other assays above

CO/N=C(/C1=NOCCO1)c1ccccc1Oc1ncnc(Oc2ccccc2Cl)c1F
active: [1] 1.47 µM and 2.27 µM | [3] 401 nM and 924 nM | [4] 844 nM and 1.02 µM | [5] 0.142 µM | [7] 3.03 µM | [8] 7.61 µM
inactive: [9] | [6]

O=C(Nc1ccccc1-c1ccc(Cl)cc1)c1cccnc1Cl
inactive: [1] | [2] | [3] | [4] | [9] | [5] | [6] | [7] | [8]
active: [1] 77.7 µM | [3] 18.3 µM | [4] 9.92 µM

COP(=O)(OC)O/C(C)=C/C(=O)N(C)C
inactive: [1] | [3] | [4] | [7] | [8]

COP(=S)(OC)SCn1nnc2ccccc2c1=O
active: [1] 26.2 µM | [3] 0.00499 µM | [4] 15 µM | [9] 19.6 µM | [10] 15.4 µM
inactive: [2] | [5] | [6] | [7] | [8]

N#CN=C1SCCN1Cc1ccc(Cl)nc1
not listed: [1] | [9] | [10]
inactive: all other assays above

CC(C)=CC1C(C(=O)OCc2coc(Cc3ccccc3)c2)C1(C)C (configuration not stated)
inactive: [1] | [2] | [3] | [4]

CC1(C)CCC(=Cc2ccc(Cl)cc2)C1(O)Cn1cncn1 (configuration not stated)
inactive: [2]

CCN(CC)c1nc(C)cc(OP(=S)(OC)OC)n1
active: [1] 50 µM | [3] 21.8 µM | [4] 27.4 µM | [8] 67.1 µM
inactive: [7]

OC(c1ccc(Cl)cc1)(c1ccc(Cl)cc1)C(Cl)(Cl)Cl
inactive: [2]

CCNC(=O)NC(=O)C(C#N)=NOC
not listed: [2] | [9] | [10]
inactive: all other assays above

From PubChem BioAssay (EPA / NIEHS)
